# VP16 counter = VP16 counterscreen qHTS for inhibitors of ROR gamma transcriptional activity; Drosophila S2 Gal4-VP16 UAS-luciferase, luminescence, 20 h; Potency, µM (titrated, usually from 53.6 µM), inactives show at the highest dose activity, negative = inhibition, hits mostly inhibitors; hit rate 3.5% among 310,000;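 also: Gal4-VP16 expression switched on by copper sulfate through the metallothionein promoter; % is scaled to controls: 0 for no effect and ±100 for the full control effect; nearly all actives have a fitted effect of over 50% in size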
# KB-V1 cytotox = qHTS assay for MDR1-selective chemotherapeutics: Primary screen using the drug-selected MDR subline cells KB-V1; KB-V1 MDR cells viability, CellTiter-Glo, 72 h; Potency, µM (highest dose often 46.1 µM), most hits filed as cytotoxic; hit rate 3.4% among 400,000; also: % is scaled to controls: 0 for no effect and ±100 for the full control effect; nearly all actives have a fitted effect of over 60% in size
#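 Luminescent ATP read-out (CellTiter-Glo, 10 min) measures survival of drug-selected KB-V1 MDR cells after 72 h, 37 degrees C compound exposure. Medium: phenol-red-free DMEM, 10% FBS. Values from fitted concentration-response curves.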
# RORg inh = qHTS for inhibitors of ROR gamma transcriptional activity. AID 2551, 2010. Potency, µM (highest dose often 53.6 µM), for inactives: top-dose activity change, negative = inhibition, most hits filed as inhibitors. Drosophila S2 Gal4-RORgamma UAS-luciferase reporter, 20 h. hit rate 5.4% among 310,000; also: % is scaled to controls: 0 for no effect and ±100 for the full control effect; nearly all actives have a fitted effect of over 60% in size
# Target sequence (P51450 whole entry, looked up, the tested form may be a part): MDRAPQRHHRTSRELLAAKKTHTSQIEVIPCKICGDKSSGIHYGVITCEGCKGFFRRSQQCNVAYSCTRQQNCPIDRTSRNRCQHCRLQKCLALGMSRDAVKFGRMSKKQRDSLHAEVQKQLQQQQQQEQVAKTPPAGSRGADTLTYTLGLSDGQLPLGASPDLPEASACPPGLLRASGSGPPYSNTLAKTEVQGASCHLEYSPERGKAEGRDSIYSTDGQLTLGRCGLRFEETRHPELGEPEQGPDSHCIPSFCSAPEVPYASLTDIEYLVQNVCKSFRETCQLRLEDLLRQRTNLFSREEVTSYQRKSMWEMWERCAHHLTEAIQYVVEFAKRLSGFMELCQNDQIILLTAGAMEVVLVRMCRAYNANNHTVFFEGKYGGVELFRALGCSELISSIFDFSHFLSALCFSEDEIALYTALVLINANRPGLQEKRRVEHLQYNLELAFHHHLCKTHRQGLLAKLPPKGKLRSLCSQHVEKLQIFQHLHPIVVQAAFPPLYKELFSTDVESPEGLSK
#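 Stable Schneider cell line, Gal4 DNA-binding domain fused to ROR gamma, UAS-luciferase. Cmpd 1 hr RT → CuSO4 700 uM final → 20 hr RT → luciferase reagent 10 min → luminescence.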
# MCF10A rerep = A quantitative high throughput screen for small molecules that induce DNA re-replication in MCF 10a normal breast cells | MCF 10A DNA re-replication, Hoechst nuclear intensity, 48 h | Potency, µM (top dose mostly 46.1 µM), for inactives: top-dose activity, positive = re-replication, hits mostly activators | hit rate 2.9% among 350,000 | AID 624296, 2012; also: % of control where 0% means no effect; nearly all actives have a fitted effect of over 50% in size
# KB-3-1 tox = qHTS assay for MDR1-selective chemotherapeutics: Primary screen using the parental adenocarcinoma cell KB-3-1 | KB-3-1 viability, CellTiter-Glo ATP luminescence, 72 h | AID 1347075, 2019 | Potency, µM (titrated, usually from 46.1 µM), most hits filed as cytotoxic | hit rate 1.4% among 400,000; also: % is scaled to controls: 0 for no effect and ±100 for the full control effect; nearly all actives have a fitted effect of over 60% in size
#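 72 h, 37 °C compound treatment of KB-3-1 parental cells; CellTiter-Glo added, 10 min, luminescence read. Data corrected against DMSO-only plates and normalized before curve fitting.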
# SW480 rerep = A quantitative high throughput screen for small molecules that induce DNA re-replication in SW480 colon adenocarcinoma cells; SW480 DNA re-replication, Hoechst DNA content imaging, 48 h; Potency, µM (highest dose often 46.1 µM), for the others: at the top dose re-replication activation, hits mostly activators; hit rate 1.8% among 340,000; also: % of control where 0% means no effect; nearly all actives have a fitted effect of over 55% in size
#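 Image-based DNA-content assay: after two days of treatment, nuclei were labelled with the DNA dye Hoechst and imaged, and hits were compounds raising the count of nuclei showing high fluorescence intensity.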
# * marks the source's active call; other numbers are inactive results; i = inactive; ? = inconclusive; · = not tested or not shown; [ ] = remark or other dose. Only some compounds are listed: those with a hit (about 10% of all), similar ones and a draw of the others. Calls follow the shape of the dose curve; as a rule, active = well fitted curve in the direction sought with a large enough effect; inconclusive = small, poorly fitted or top-dose-only effect, or another doubt; inactive = no such curve, though single readings can be large; an effect the other way counts as inactive or inconclusive. Potency is read from the fitted curve at half-maximal effect.
SMILES,VP16 counter,KB-V1 cytotox,RORg inh,MCF10A rerep,KB-3-1 tox,SW480 rerep
COc1ccc([C@@H]2C[C@@H](c3ccccc3)Oc3cc(OC)c(OC)c(OC)c32)cc1,5%,?,1%,1.2µM*,i,-4%
CCN(CC)c1ccc(C(=O)O)cc1,5%,i,-2%,-9%,i,20%
c1ccc(-c2ccccc2-c2nc(-c3ccncc3)no2)cc1,?,i,8.9µM*,1%[9.22 µM],i,-21%
O=C(Nc1cccc2oc(=O)ccc12)c1ccc([N+](=O)[O-])cc1[N+](=O)[O-],9%,?,13%,-1%,?,16µM*
Cc1ccc(-c2nc3ccccc3o2)cc1NC(=O)C(C)Oc1ccccc1 (centres undefined),·,i,·,·,i,·
O=C(CN1C(=O)c2ccccc2S1(=O)=O)c1ccc(O)c(O)c1,-9%,i,-13%,2%,i,3%
Cc1cc(C)cc(C(=O)NCC(=O)N2CCN(C(c3ccccc3)c3ccccc3)CC2)c1,11%,18µM*,34%,16µM*,?,?
O=C(CNC(=O)c1sc2ccccc2c1Cl)NC1CC1,26%,i,5%,-1%,i,1%
CC1CCCCN1C(=O)CSc1nc2ccccc2nc1Cc1ccc(Cl)cc1 (centres undefined),·,i,·,·,?,·
CCn1cc(Cl)c(C(=O)Nc2nc3ccccc3n2CCN2CCCCC2)n1,8.9µM*,i,10µM*,0%,i,-2%
O=C(Nc1ccc(C(=O)OCc2cc(=O)n3nc(C4CC4)sc3n2)cc1)c1cccc(F)c1,·,?,·,·,i,·
O=C(Nc1ncc([N+](=O)[O-])s1)c1ccc2c(c1)OCO2,2.5µM*,?,1.8µM*,-3%,23µM*,8%
CCOC(=O)C1CCC(CN(Cc2ccc(Cl)cc2)S(=O)(=O)c2cc(Cl)cc(Cl)c2)CC1 (centres undefined),·,i,·,·,?,·
Cc1ccc(N2C(=O)CC(Sc3nccc(C)n3)C2=O)cc1 (centres undefined),?,i,18µM*,-1%,i,-2%
COc1ccc(NC(=O)Nc2nc3c(s2)CCCC3)cc1,1%,i,?,17%,i,-1%
Cc1cccc2nc(-c3cccnc3)c(NCCC(C)C)n12,?,?,8.9µM*,21µM*,i,-2%
Cc1cccc(C)c1NC(=O)c1cc(S(=O)(=O)N2CCCc3ccccc32)ccc1F,·,i,·,·,i,·
COc1ccc(CC(=O)Nc2nn(C)c3nc4c(C)cccc4cc23)cc1,-4%,i,-10%,3.3µM*,i,?
Cc1ccc(-c2nnc3n2CCCCC3)cc1,16%,i,-12%,-1%,i,1%
COc1ccc(C(CCNCc2ccc(N(C)C)cc2)c2ccccc2)cc1 (centres undefined),5%,?,-16%,?,i,18µM*
CN1CCN(c2nc(-c3ccc4c(c3)OCO4)nc3ccccc23)CC1,-4%,·,-20%,·,·,·
S=c1[nH]nc(-c2cccs2)n1/N=C/c1c(Cl)cccc1Cl,-26%,?,11µM*,29%,i,-12%
CC[C@@H](CC1CCCCC1)C(=O)N(Cc1ccccc1)c1ccccc1,·,?,·,14%,i,-4%
Nc1cc(N)cc(C(=O)c2ccccc2)c1,·,i,·,·,i,·
Cc1cccc(NC(=S)NNC(=O)COc2ccc(Cl)cc2Cl)c1,2.8µM*,i,4.5µM*,15%,i,-5%
SMILES,VP16 counter,KB-V1 cytotox,RORg inh,MCF10A rerep,KB-3-1 tox,SW480 rerep
COc1cc(C2C(C(=O)Nc3ccc(C)cc3C)=C(C)Nc3nc4ccccc4n32)cc(OC)c1OC (centres undefined),·,?,·,·,i,·
Cc1ccc(C)c(S(=O)(=O)Nc2ccc(O)c3ccccc23)c1,?,i,?,-1%,i,-4%
COC(=O)c1ccc(NC(=O)CCS(=O)(=O)c2ccc3c(c2)NC(=O)C(C)S3)cc1 (centres undefined),7.1µM*,i,-39%,6%,i,10%
COc1ccc(N2CCN(C(=O)CN3C(=O)COc4ccc(S(=O)(=O)N5CCC(C)CC5)cc43)CC2)cc1,·,?,·,·,i,·
COc1cccc(Cn2cnc(-c3ccccc3OC)c2-c2cccnc2)c1,·,i,·,·,i,·
O=C1C2C3C=CC(C4CC34)C2C(=O)N1/N=C/c1ccc([N+](=O)[O-])o1 (centres undefined),10µM*,?,13µM*,3.3µM*,16µM*,10µM*
C=CCn1cc(/C=N/Nc2nc3ccccc3[nH]2)c2ccccc21,7.1µM*,?,4.5µM*,?,i,20%
C=CCNC(=S)N/N=C/c1ccc(-c2cccc([N+](=O)[O-])c2)o1,2.5µM*,?,0.5µM*,10%,i,-10%
COc1cc(Cn2c3ccc(NC(=O)CCc4ccc(O)cc4)cc3c(=O)n2C)ccc1F,·,i,·,·,5.8µM*,·
CCOc1ccccc1C(=O)Nc1cccc2ccc(C)nc12,·,?,·,·,i,·
Cc1ccc(-c2n[nH]c(=S)n2/N=C/C=C/c2ccccc2[N+](=O)[O-])cc1,-24%,i,4.5µM*,?,i,-2%
COCCCNC(=S)N1CCN(c2nc(-c3ccccc3)cs2)CC1,?,i,-3%,15µM*,i,-2%
Cc1ccc(C(=O)c2oc3ccccc3c2NC(=O)c2cc(-c3cc(C)ccc3O)n[nH]2)cc1,-6%,?,?,1.6µM*,?,?
CCc1c(C)sc2c1CCN(Cc1cccc(OC)c1)C2c1ccccc1 (centres undefined),·,i,·,·,?,·
Cc1cc(-c2n[nH]c(=S)o2)c(C)n1-c1ccccc1,?,i,13µM*,1%,i,3%
C/C(=N\NC(=O)c1ccco1)c1cc2ccccc2o1,-9%,?,0%,-12%,i,7%
CCCc1cc(=O)[nH]c(SCC(=O)N2N=C(c3ccc(Cl)cc3)CC2c2ccco2)n1 (centres undefined),-6%,21µM*,22%[10 µM],?,?,-8%
COc1cc(/C=N/NC(N)=O)ccc1OC(=O)c1ccc(C)cc1,0%,·,-11%,·,·,·
CCn1cc(C(=O)O)c(=O)c2cc(F)c(N/N=C/c3ccccc3[N+](=O)[O-])cc21,?,13µM*,22%,-3%,i,4%
COc1ccc(C2CC(=O)N(CC(=O)NCC3CCCO3)c3ccccc3S2)cc1OC (centres undefined),10%,i,12%,-3%,i,-6%
O=S(=O)(Nc1nc2ccccc2nc1Nc1ccccc1Br)c1ccccc1,·,i,·,·,i,·

# Screens from PubChem BioAssay.
